High-throughput results deposited in PubChem by The Scripps Research Institute Molecular Screening Center.
In the library only some 4.2% were active in any assay of this set; here they are far more common.
hcDAF-12 act = H. contortus DAF-12 activation, primary screen. HEK293 hcDAF-12 lit1-tk-luc reporter, luminescence; 0% DMSO, 100% Δ7-dafachronic acid. activation, % at 6.8 µM. actives 1.4% (n = 370,000). AID 652067;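 active = activation above the mean of all tested compounds plus 3 SD, cut at about 5.5% in these data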;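 note: 100% = response to 3 µM Δ7-dafachronic acid high control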
DAX1 inh = DAX1 (NR0B1) inhibition, primary screen; HEK293T StAR-luciferase reporter, SF-1/DAX-1 repression relief; inhibition, % at 6.8 µM; actives 1.1% (n = 370,000); AID 652010;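 active = inhibition above the mean over all tested compounds plus 3 SD, cut at about 3.6% in these data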;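 note: 0% = DAX-1 cells with DMSO and 100% = cells lacking DAX-1 with DMSO; higher inhibition means more luminescence from relief of DAX-1 repression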
ssDAF12 agonist = activates DAF-12 receptor from parasite S. stercoralis. actives 1% (n = 370,000). activation, % at 6.8 µM. HEK293 ssDAF-12/GRIP1 lit1-tk-luc reporter, luminescence; % of 3 µM dafachronic acid response;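 active = activation above the mean over all tested compounds plus 3 SD, cut at about 0.9% in these data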;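 note: 0% = DMSO-only wells and 100% = 3 µM delta7-dafachronic acid wells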
hgDAF12 agonist = hgDAF-12 agonism, primary luciferase screen. actives 1.8% (n = 370,000). activation, % at 6.8 µM. HEK293 GAL4-hgDAF12 UAS-luciferase reporter, agonist luminescence; normalized to butyrate control;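 active = activation above a cutoff set at the mean of all screened compounds plus 3 SD, cut at about 10% in these data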;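 note: 0% = DMSO wells and 100% = sodium butyrate wells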
SMARCA2 act = activators of SMARCA2 function; MG213 cells, MMTV-luciferase reporter, dexamethasone, overnight; activation, % at 9.1 µM; actives 1% (n = 370,000); in the data active = activation above about 7.8%;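 note: 0% = vehicle wells and 100% = reference activator wells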
* marks the source's active call; other numbers are inactive results.

Screening CCOC(=O)C1(Cc2cccc(OC)c2)CCCN(C(=O)c2ccccc2C)C1 (stereo unspecified) returned hcDAF-12 act -1, DAX1 inh 0, ssDAF12 agonist -1, hgDAF12 agonist 3 and SMARCA2 act 2.
Screening COc1cc2c(c(OC)c1OC)-c1ccc(SC)c(=O)cc1C(NC(=O)C(F)(F)F)CC2 (stereo unspecified) returned hcDAF-12 act 1, DAX1 inh 3.7*, ssDAF12 agonist -1, hgDAF12 agonist -6 and SMARCA2 act -3.
O=C(O)CCC(=O)N1N=C(c2ccccc2)CC1c1ccc2c(c1)OCO2 (stereo unspecified) was read as hcDAF-12 act 5.7*, DAX1 inh 0, ssDAF12 agonist 1, hgDAF12 agonist 9 and SMARCA2 act 5.
O=S(=O)(Nc1ncccn1)c1ccc(NC(=S)Nc2ccccc2)cc1 was read as hcDAF-12 act 0, DAX1 inh 1, ssDAF12 agonist -1, hgDAF12 agonist 1 and SMARCA2 act 0.
`N#Cc1ccc(C(=O)N2CCCCC2c2cc(C(=O)Nc3ccc4c(c3)OCO4)no2)cc1` (stereo unspecified) gave hcDAF-12 act -1, DAX1 inh -1, ssDAF12 agonist -2, hgDAF12 agonist -1 and SMARCA2 act -2.
`NS(=O)(=O)c1ccc(CCNC(=O)CCC(=O)c2cccs2)cc1` gave hcDAF-12 act 0, DAX1 inh 0, ssDAF12 agonist -1, hgDAF12 agonist -2 and SMARCA2 act -1.
C=CCn1c(SCC(=O)c2ccc(F)cc2)nnc1-c1ccc2c(c1)OCO2 was read as hcDAF-12 act -2, DAX1 inh -1, ssDAF12 agonist 1.3*, hgDAF12 agonist -3 and SMARCA2 act -5.
Screening Cc1sc2ncnc(N/N=C/c3ccc(O)cc3)c2c1C returned hcDAF-12 act 0, DAX1 inh -1, ssDAF12 agonist 0, hgDAF12 agonist 2 and SMARCA2 act -2.
For CC(C)c1nnc(NC(=O)C2CCCO2)s1 (stereo unspecified) the results were hcDAF-12 act 0, DAX1 inh 2, ssDAF12 agonist -1, hgDAF12 agonist 4 and SMARCA2 act 4.
`CCc1nnc2n1N=C(c1ccc(OC)cc1)CS2` gave hcDAF-12 act -1, DAX1 inh -1, ssDAF12 agonist -1, hgDAF12 agonist 0 and SMARCA2 act -1.
`Cc1ccc(S(=O)(=O)N2CCCCC2)cc1NC(=O)Cc1c[nH]c2ccccc12` gave hcDAF-12 act 5.8*, DAX1 inh 0, ssDAF12 agonist 0, hgDAF12 agonist -1 and SMARCA2 act -2.
CC(=O)Nc1ccc2c(c1)Cc1c(F)cccc1-2 was read as hcDAF-12 act 5, DAX1 inh 4.3*, ssDAF12 agonist 0, hgDAF12 agonist 11* and SMARCA2 act 8.
For C[C@H]1CCC[C@@H](O)CC(=O)c2c(O)cc(O)cc2CC(=O)O1 the results were hcDAF-12 act -1, DAX1 inh -4, ssDAF12 agonist -1, hgDAF12 agonist -9 and SMARCA2 act -4.
`C=CCN(CC=C)CC(O)CN(c1cc([N+](=O)[O-])ccc1OC)S(=O)(=O)c1ccccc1` (stereo unspecified) gave hcDAF-12 act 1, DAX1 inh 3.8*, ssDAF12 agonist 0, hgDAF12 agonist 2 and SMARCA2 act -1.
Nc1c(C(=O)N/N=C/c2cccnc2)oc2nc(-c3ccccc3)cc(-c3ccco3)c12 was read as hcDAF-12 act 3, DAX1 inh 0, ssDAF12 agonist 0, hgDAF12 agonist 3 and SMARCA2 act -5.
Oc1ccc2ccccc2c1CNc1ccccc1 was read as hcDAF-12 act 3, DAX1 inh 0, ssDAF12 agonist 1.7*, hgDAF12 agonist 5 and SMARCA2 act -1.
Screening C[C@H]1CN([C@@H](C)CO)C(=O)c2c(c3ccccc3n2C)-c2ccccc2CO[C@H]1CN(C)C(=O)Nc1cccc(F)c1 returned hcDAF-12 act -2, DAX1 inh -2, ssDAF12 agonist 0, hgDAF12 agonist 0 and SMARCA2 act -3.
For COc1ccccc1-c1cc(C(=O)N2CCCC2)no1 the results were hcDAF-12 act 6.5*, DAX1 inh 3, ssDAF12 agonist 0, hgDAF12 agonist 9 and SMARCA2 act 4.
`C=CCN=C1NC(c2cccc(F)c2)C(C(=O)OC)=C(C)N1Cc1cccc(C(F)(F)F)c1` (stereo unspecified) gave hcDAF-12 act -2, DAX1 inh 0, ssDAF12 agonist -1, hgDAF12 agonist -3 and SMARCA2 act -3.
`Cc1cc(SCC(=O)c2ccccc2)n2nc(C)nc2n1` gave hcDAF-12 act 6.2*, DAX1 inh 0, ssDAF12 agonist 0, hgDAF12 agonist 10 and SMARCA2 act -2.
`Cn1c(C(=O)NCc2ccc3c(c2)OCO3)cc2sccc21` gave hcDAF-12 act 6.2*, DAX1 inh -1, ssDAF12 agonist -1, hgDAF12 agonist 1 and SMARCA2 act -2.
`COC(=O)[C@]12C[C@H](CC(=O)NCCCCc3ccccc3)C(=O)N(Cc3cccc4ccccc34)C1=C[C@H](C(C)C)O[C@@H]2C1CC1` gave hcDAF-12 act -1, DAX1 inh -1, ssDAF12 agonist 1.3*, hgDAF12 agonist -2 and SMARCA2 act -3.
Fc1cccc(NCc2cn3ccccc3n2)c1 was read as hcDAF-12 act 4, DAX1 inh 4, ssDAF12 agonist 1, hgDAF12 agonist 11* and SMARCA2 act 4.
Screening Cc1cc(C)nc(Nc2nc3ccccc3o2)n1 returned hcDAF-12 act 1, DAX1 inh 1, ssDAF12 agonist -1, hgDAF12 agonist 5 and SMARCA2 act 5.
`Cc1ccc(NC(=O)c2oc3ccccc3c2NC(=O)c2ccc3c(c2)OCO3)cc1` gave hcDAF-12 act 1, DAX1 inh 0, ssDAF12 agonist 1.1*, hgDAF12 agonist 2 and SMARCA2 act 0.
Screening COc1ccc(CCNc2cc(C)nc3c(-c4ccccc4OC)cnn23)cc1OC returned hcDAF-12 act -3, DAX1 inh -1, ssDAF12 agonist -1, hgDAF12 agonist -1 and SMARCA2 act 1.
For Nn1c(-c2ccccc2)nc2cc(Cl)ccc2c1=O the results were hcDAF-12 act 5.7*, DAX1 inh 1, ssDAF12 agonist 1.9*, hgDAF12 agonist 5 and SMARCA2 act -1.
CC(c1nc2ccccc2n1Cc1ccccc1)n1c(-c2cnccn2)nc2ccccc21 (stereo unspecified) was read as hcDAF-12 act -1, DAX1 inh 1, ssDAF12 agonist -1, hgDAF12 agonist -2 and SMARCA2 act -3.
Nc1c(C(=O)N/N=C/c2cccnc2)oc2nc(-c3ccco3)cc(-c3ccco3)c12 was read as hcDAF-12 act 3, DAX1 inh -1, ssDAF12 agonist 0.9*, hgDAF12 agonist 1 and SMARCA2 act -2.
For O=C(CN1CCN(S(=O)(=O)c2ccc(Br)cc2)CC1)c1ccc(O)c(O)c1 the results were hcDAF-12 act 5.9*, DAX1 inh 0, ssDAF12 agonist -1, hgDAF12 agonist 1 and SMARCA2 act -2.
For C=CCN1C[C@H](COC(=O)c2cccc(OC)c2)Oc2cccc(F)c2S1(=O)=O the results were hcDAF-12 act -1, DAX1 inh -1, ssDAF12 agonist -2, hgDAF12 agonist 0 and SMARCA2 act -6.
